# Measured values published in publication PMC5540273 (PLoS ONE, 2017).
# Several values for one entry are separate records, joined by “and”; a condition that tells them apart may be missing. Identical values can stand only once. Like-named read-outs stand apart in the source and are kept apart here.
# What was measured:
# [1] = system: RPS6KA5(Kin.Dom.2-C-terminal); details: concentration: 1 μM, replicates: in singlicate, n = 1
# [2] = system: T1, RSK1(Kin.Dom.1-N-terminal); details: concentration: 1 μM, replicates: in singlicate, n = 1
# T1 construct: gene RPS6KA1
# [3] = system: T2, RSK1(Kin.Dom.2-C-terminal); details: concentration: 1 μM, replicates: in singlicate, n = 1
# T2 construct: gene RPS6KA1
# [4] = system: T3, RSK2(Kin.Dom.1-N-terminal); details: concentration: 1 μM, replicates: in singlicate; n = 1
# T3 construct: gene RPS6KA3
# [5] = system: T4, RSK2(Kin.Dom.2-C-terminal); details: concentration: 1 μM, replicates: in singlicate, n = 1
# T4 construct: gene RPS6KA3
# [6] = system: T5, RSK3(Kin.Dom.1-N-terminal); details: concentration: 1 μM, replicates: in singlicate, n = 1
# T5 construct: gene RPS6KA2
# [7] = system: T6, RSK3(Kin.Dom.2-C-terminal); details: concentration: 1 μM, replicates: in singlicate; n = 1
# T6 construct: gene RPS6KA2
# [8] = system: T7, RSK4(Kin.Dom.1-N-terminal); details: concentration: 1 μM, replicates: in singlicate, n = 1
# T7 construct: gene RPS6KA6
# [9] = system: T8, RSK4(Kin.Dom.2-C-terminal); details: concentration: 1 μM, replicates: in singlicate, n = 1
# T8 construct: gene RPS6KA6
# S6K1 = details: concentration: 1 μM, replicates: in singlicate; n = 1
# SBK1 = details: concentration: 1 μM, replicates: in singlicate, n = 1
# SGK2 = details: concentration: 1 μM, replicates: in singlicate, n = 1
# SGK3 = details: concentration: 1 μM, replicates: in singlicate, n = 1
# SGK = details: concentration: 1 μM, replicates: in singlicate, n = 1
# SIK2 = details: concentration: 1 μM, replicates: in singlicate, n = 1
# SIK = details: concentration: 1 μM, replicates: in singlicate, n = 1
# SLK = details: concentration: 1 μM, replicates: in singlicate, n = 1
# SNARK = system: T9, SNARK; details: concentration: 1 μM, replicates: in singlicate, n = 1
# T9 construct: gene NUAK2
# SNRK = details: concentration: 1 μM, replicates: in singlicate; n = 1
# SRC = details: concentration: 1 μM, replicates: in singlicate, n = 1
# 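Note: KINOMEscan kinase panel screen.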
compound,measurement,setting,value
Cl.Fc1ccccc1COc1ccc(Nc2ncnc3ccc(-c4nnc(C(F)(F)F)o4)cc23)cc1Cl [GW424170],%Inh,[1],0%
same,%Inh,[2],1%
same,%Inh,[3],1%
same,%Inh,[4],0%
same,%Inh,[5],0%
same,%Inh,[6],0%
same,%Inh,[7],0%
same,%Inh,[8],0%
same,%Inh,[9],2%
same,%Inh,S6K1,0%
same,%Inh,SBK1,0%
same,%Inh,SGK2,0%
same,%Inh,SGK3,0%
same,%Inh,SGK,0%
same,%Inh,SIK2,0%
same,%Inh,SIK,1%
same,%Inh,SLK,20%
same,%Inh,SNARK,0%
same,%Inh,SNRK,0%
same,%Inh,SRC,0%
COc1ccc(-c2nc3n(c2-c2ccncc2)CCC3)cc1 [SKF-104493],%Inh,[1]; 1 µM,10% and 0%
same,%Inh,[2]; 1 µM,0% and 4%
same,%Inh,[3]; 1 µM,93.1% and 37%
same,%Inh,[4],0%
same,%Inh,[5]; 1 µM,12% and 5%
same,%Inh,[6]; 1 µM,1% and 0%
same,%Inh,[7],0%
same,%Inh,[8]; 1 µM,68% and 0%
same,%Inh,[9]; 1 µM,59% and 63%
same,%Inh,S6K1,0%
same,%Inh,SBK1; 1 µM,27% and 8%
same,%Inh,SGK2; 1 µM,16% and 0%
same,%Inh,SGK3; 1 µM,13% and 2%
same,%Inh,SGK; 1 µM,7% and 0%
same,%Inh,SIK2; 1 µM,0% and 2%
same,%Inh,SIK; 1 µM,0% and 5%
same,%Inh,SLK; 1 µM,20% and 36%
same,%Inh,SNARK; 1 µM,7% and 2%
same,%Inh,SNRK,0%
same,%Inh,SRC; 1 µM,18% and 0%
O=C(Nc1ccccc1F)NC1CCN(c2ccnc(Nc3ccc(F)cc3)n2)C1 (stereo not drawn) [GSK1379722],%Inh,[1],19%
same,%Inh,[2],8%
same,%Inh,[3],0%
same,%Inh,[4],14%
same,%Inh,[5],28%
same,%Inh,[6],13%
same,%Inh,[7],0%
same,%Inh,[8],0%
same,%Inh,[9],0%
same,%Inh,S6K1,11%
same,%Inh,SBK1,21%
same,%Inh,SGK2,0%
same,%Inh,SGK3,0%
same,%Inh,SGK,0%
same,%Inh,SIK2,0%
same,%Inh,SIK,0%
same,%Inh,SLK,5%
same,%Inh,SNARK,0%
same,%Inh,SNRK,0%
same,%Inh,SRC,0%
Cl.c1ccc(Cn2ncc3cc(Nc4ncnc5ccccc45)ccc32)cc1 [GW273749],%Inh,[1],5%
same,%Inh,[2],11%
same,%Inh,[3],3%
same,%Inh,[4],0%
same,%Inh,[5],0%
same,%Inh,[6],0%
same,%Inh,[7],0%
same,%Inh,[8],0%
same,%Inh,[9],17%
same,%Inh,S6K1,4%
same,%Inh,SBK1,7%
same,%Inh,SGK2,0%
same,%Inh,SGK3,0%
same,%Inh,SGK,0%
same,%Inh,SIK2,0%
same,%Inh,SIK,0%
same,%Inh,SLK,0%
same,%Inh,SNARK,10%
same,%Inh,SNRK,0%
same,%Inh,SRC,10%
CC(C)(C)OC(=O)NC1CCCN(c2cc(-c3ccc4c(N)n[nH]c4c3)nc(N)n2)C1 (stereo not drawn) [GSK2286096],%Inh,[1],0%
same,%Inh,[2],26%
same,%Inh,[3],0%
same,%Inh,[4],27%
same,%Inh,[5],100%
same,%Inh,[6],0%
same,%Inh,[7],0%
same,%Inh,[8],36%
same,%Inh,[9],23%
same,%Inh,S6K1,2%
same,%Inh,SBK1,15%
same,%Inh,SGK2,0%
same,%Inh,SGK3,44%
same,%Inh,SGK,0%
same,%Inh,SIK2,0%
same,%Inh,SIK,0%
same,%Inh,SLK,0%
same,%Inh,SNARK,0%
same,%Inh,SNRK,3%
same,%Inh,SRC,0%
Oc1ccc2ncnc(Nc3ccc(OCc4ccccc4)cc3)c2c1 [GI262866],%Inh,[1],0%
same,%Inh,[2],0%
same,%Inh,[3],0%
same,%Inh,[4],0%
same,%Inh,[5],0%
same,%Inh,[6],5%
same,%Inh,[7],0%
same,%Inh,[8],0%
same,%Inh,[9],0%
same,%Inh,S6K1,0%
same,%Inh,SBK1,5%
same,%Inh,SGK2,0%
same,%Inh,SGK3,0%
same,%Inh,SGK,6%
same,%Inh,SIK2,0%
same,%Inh,SIK,0%
same,%Inh,SLK,1%
same,%Inh,SNARK,0%
same,%Inh,SNRK,0%
same,%Inh,SRC,0%
COc1cc2c(Nc3cccc(NC(=O)c4ccccc4)c3)ncnc2cc1OCCCN1CCOCC1 [GSK223810],%Inh,[1],0%
same,%Inh,[2],2%
same,%Inh,[3],0%
same,%Inh,[4],18%
same,%Inh,[5],20%
same,%Inh,[6],13%
same,%Inh,[7],11%
same,%Inh,[8],20%
same,%Inh,[9],14%
same,%Inh,S6K1,0%
same,%Inh,SBK1,34%
same,%Inh,SGK2,13%
same,%Inh,SGK3,1%
same,%Inh,SGK,0%
same,%Inh,SIK2,7%
same,%Inh,SIK,0%
same,%Inh,SLK,0%
same,%Inh,SNARK,0%
same,%Inh,SNRK,0%
same,%Inh,SRC,94.7%
Fc1ccc(-c2ncn(CCCNCc3ccccc3)c2-c2ccncc2)cc1,%Inh,[1],7%
same,%Inh,[2],0%
same,%Inh,[3],22%
same,%Inh,[4],0%
same,%Inh,[5],22%
same,%Inh,[6],16%
same,%Inh,[7],21%
same,%Inh,[8],0%
same,%Inh,[9],31%
same,%Inh,S6K1,19%
same,%Inh,SBK1,0%
same,%Inh,SGK2,19%
same,%Inh,SGK3,0%
same,%Inh,SGK,30%
same,%Inh,SIK2,0%
same,%Inh,SIK,9%
same,%Inh,SLK,35%
same,%Inh,SNARK,5%
same,%Inh,SNRK,5%
same,%Inh,SRC,24%
CCC(CC)(CC)n1cnc2c(N)ncnc21 [SKF-97620],%Inh,[1],4%
same,%Inh,[2],0%
same,%Inh,[3],34%
same,%Inh,[4],41%
same,%Inh,[5],10%
same,%Inh,[6],0%
same,%Inh,[7],22%
same,%Inh,[8],40%
same,%Inh,[9],2%
same,%Inh,S6K1,16%
same,%Inh,SBK1,51%
same,%Inh,SGK2,3%
same,%Inh,SGK3,15%
same,%Inh,SGK,0%
same,%Inh,SIK2,1%
same,%Inh,SIK,0%
same,%Inh,SLK,24%
same,%Inh,SNARK,28%
same,%Inh,SNRK,30%
same,%Inh,SRC,0%
